Screening data from PubChem BioAssay.
HT1080-NT tox = kills 2HG-producing HT-1080-NT fibrosarcoma cells | Potency, µM (highest dose often 46.1 µM), for inactives: at the top dose activity, negative = less viability, most hits filed as cytotoxic | HT-1080-NT fibrosarcoma viability, CellTiter-Glo ATP luminescence, 48 h | 1.6% of 360,000 active;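 also: NT is the 2HG producing partner of a matched IDH1 knockdown line; potency is read from the fitted curve at half-maximal effect; 0% = DMSO-treated cells and -100% = media-only wells without cells; nearly all actives have a fitted effect of over 55% in size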
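Read-out is CellTiter-Glo luminescence after 10 minutes at room temperature, following 48 hours' compound treatment of HT-1080-NT cells (750 cells/well, RPMI, 5% FBS, 37 degrees C).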
IL-1B inflam inh = inhibitors of inflammasome signaling (IL-1 beta secretion) | THP-1 LPS/ATP IL-1B secretion, AlphaLISA, 16 h; active compounds read low | activity change, % at 57.5 µM | 4.7% of 360,000 active | AID 743279; in the data active = activity change below about -50%; inconclusive = mostly about -30% to -49%
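THP-1 cells pretreated 1 hr with compounds (up to 57.5 uM final), then stimulated with LPS (250 ng/mL final) plus ATP (1.25 mM final); secreted IL-1B measured by AlphaLISA after 16 hr, decreased signal indicating inhibition.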
HT1080 IDH1KD tx = HT-1080 IDH1 knockdown cell toxicity (counter line). HT-1080 IDH1 knockdown viability, ATP luminescence, 48 h. Potency, µM (titrated, usually from 46.1 µM), for inactives: top-dose activity, negative = toxicity, usual class: cytotoxic. 2% of 360,000 active. AID 686971;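 also: potency is read from the fitted curve at half-maximal effect; 0% = DMSO wells and -100% = cell-free medium wells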
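HT-1080-IDH1KD cells (IDH1 knocked down), 750/well in RPMI with 5% FBS, treated with compound 48 h at 37 degrees C. Viability by CellTiter-Glo luminescence, normalised to DMSO and no-cell wells; concentration-response curves classed.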
KB-V1 cytotox = kills drug-selected multidrug resistant KB-V1 cells | 3.4% of 400,000 active | KB-V1 MDR cells viability, CellTiter-Glo, 72 h | Potency, µM (titrated, usually from 46.1 µM), usual class: cytotoxic; also: potency is read from the fitted curve at half-maximal effect; nearly all actives have a fitted effect of over 60% in size
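KB-V1 cells (P-gp-expressing MDR subline of KB-3-1) in phenol-red-free DMEM with 10% FBS were exposed to library compounds over a concentration series for 72 h at 37 degrees C. Viability read by CellTiter-Glo luminescence; concentration-effect curves fitted after normalization.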
KB-3-1 tox = KB-3-1 parental cell cytotoxicity; 1.4% of 400,000 active; Potency, µM (highest dose often 46.1 µM), actives largely listed as cytotoxic; KB-3-1 viability, CellTiter-Glo ATP luminescence, 72 h; also: potency is read from the fitted curve at half-maximal effect; nearly all actives have a fitted effect of over 60% in size
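Viability of parental KB-3-1 cells, measured by CellTiter-Glo luminescence, followed a 72 h incubation at 37 °C with pinned compounds in phenol-red-free DMEM containing 10% FBS.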
* = called active by the depositor; i = inactive; ? = inconclusive; . = not tested or not shown. An excerpt weighted towards active compounds, which were near 8.8% of everything screened. Unless noted, calls follow the shape of the dose curve; as a rule, active = well fitted curve in the direction sought with a large enough effect; inconclusive = small, poorly fitted or top-dose-only effect, or another doubt; inactive = no such curve, though single readings can be large; an effect the other way counts as inactive or inconclusive. Unless noted, % is scaled to controls: 0 for no effect and ±100 for the full control effect.

SMILES | HT1080-NT tox | IL-1B inflam inh | HT1080 IDH1KD tx | KB-V1 cytotox | KB-3-1 tox
CC12CCC(C(=O)C1)C1(C)CCCC(=O)C21 (stereo not drawn) | -3.2% | 16.2 | -3.0% | ? | i
Cc1ccc(S(=O)(=O)N2[C@H](CC(=O)c3cccc4ccccc34)OC[C@@H]2C)cc1 | ? | -2.9 | -29.3% | ? | i
Cc1cc(C(=O)COC(=O)c2ccc3c(c2)NC(=O)CS3)c(C)n1CC1CCCO1 (stereo not drawn) | 7.1% | 4.5 | -12.4% | 11.6µM* | i
COc1ccccc1N(C(=O)c1snc(C(N)=O)c1N)C(C(=O)NCc1ccccc1)c1ccc(O)cc1 (stereo not drawn) | -18.2% | -72.4* | -17.1% | i | i
COc1ccc(C(=O)NCC(=O)OCC(=O)c2ccc3ccccc3c2)cc1 | . | . | . | i | i
O=C(c1ccc2c(c1)OCO2)N1CCN(c2ccc(Cl)cc2)CC1 | 5.5% | -5.7 | 0.8% | ? | i
O=C(Cn1cc([N+](=O)[O-])nc1[N+](=O)[O-])N1CCN(c2ccccc2)CC1 | -20.9% | ? | 25.9µM* | i | i
CCn1c2c(c3cc(OCC(C)C)ccc31)CCCC2=O | -25.1% | ? | -25.6% | i | i
COc1ccccc1CNC(=O)c1ccc2c(c1)CCN2S(=O)(=O)c1ccc(Cl)cc1 | . | . | . | i | i
Cc1nc(N2CCCCC2)sc1C(=O)c1ccc(SCCO)c([N+](=O)[O-])c1 | -11.8% | -54.4* | -17.8% | 14.6µM* | i
CN(CC(=O)Nc1ccc(Cl)c(C(F)(F)F)c1)C(=O)c1ccc(N2CCOCC2)c([N+](=O)[O-])c1 | 23.1µM* | ? | ? | i | i
CCN(CC)C(=O)c1csc(Nc2ccc(C)cc2)n1 | 22.9% | -0.4 | 3.4% | 14.6µM* | i
CCOC(=O)c1c(CN2CCOCC2)n(-c2ccccc2)c2cc(Br)c(O)cc12 | 6.0% | -15.2 | -8.0% | i | i
Cc1ccc2cc3c(N)c(C(=O)N4CCOCC4)sc3nc2c1 | -21.4% | -23.5 | -18.8% | i | i
Cc1c(Cl)cccc1Nc1nc(N)nc(CSc2ncccn2)n1 | ? | -19.3 | ? | 18.4µM* | i
O=C(Cn1nc(-c2ccccc2)ccc1=O)Nc1ccc(N2CCN(C(=O)c3cccs3)CC2)cc1 | -7.2% | -57.2* | -10.8% | i | ?
Cc1c(N)cc[n+](CC(=O)c2ccccc2)c1C | -8.9% | -69.5* | ? | ? | 5.17µM*
N#Cc1ccccc1NC(=O)c1ccc2c(c1)OCCO2 | -2.1% | -3.6 | -2.9% | i | i
Cc1ccc(-c2ccc(/C=N\NC(=O)C3C(=O)NCC3c3ccccc3)o2)cc1Cl (stereo not drawn) | ? | -54.9* | ? | i | i
CCOc1ccc(CN2CCN(CC(O)Cn3c4ccccc4c4ccccc43)CC2)cc1 (stereo not drawn) | 6.1% | -1.2 | -1.2% | ? | i
COCCN(C(=O)c1ccco1)c1nnc(-c2ccc(OC)c(OC)c2)s1 | 13.6% | -58.6* | 17.0% | i | i
CS(=O)(=O)N(Cc1ccc(F)cc1)Cc1nc2ccccc2c(=O)[nH]1 | 0.4% | 25.6 | 6.0% | i | i
N#CC1=C(C2CC2)CC(c2ccccc2)C(C#N)=C1N (stereo not drawn) | -1.1% | 11.4 | -20.5% | 23.1µM* | i
Cc1oc(-c2ccccc2)cc1C(=O)Nc1cccc(C(=O)O)c1 | 2.6% | 25.2 | 2.5% | i | i
Cc1ccc(S(=O)(=O)N2[C@H](CC(=O)Oc3ccccc3)OC[C@@H]2C(C)C)cc1 | -0.3% | 15.4 | -2.1% | i | i
SMILES | HT1080-NT tox | IL-1B inflam inh | HT1080 IDH1KD tx | KB-V1 cytotox | KB-3-1 tox
COCCCNC(=O)CSC1=Nc2ccccc2C2=NC(CCC(=O)NCc3ccccc3OC)C(=O)N12 (stereo not drawn) | . | . | . | i | i
O=C(CC(SCCO)c1ccc([N+](=O)[O-])cc1)c1ccco1 (stereo not drawn) | 0.1% | ? | -4.5% | i | 20.6µM*
O=[N+]([O-])c1ccc(O)c(N=Cc2sc3ccccc3c2O)c1 | -22.5% | 39.4 | ? | 4.11µM* | 16.4µM*
Cc1cccc(OCCC(=O)Nc2ccc(C)c(S(=O)(=O)N3CCCCC3)c2)c1 | -20.6% | -71.9* | -19.4% | ? | ?
CCN(CC)CCN(C(=O)c1ccco1)c1nc2ccc(Cl)cc2s1 | . | . | . | i | i
COc1cccc(-c2nnc3sc(CN4CCCCC4)cn23)c1 | . | . | . | i | 2.59µM*
